Assay [1] in a line: High-throughput drug toxicity screening in the BPDCN cell line Cal-1 (AID 1224825; call rule not given here). To be noted: Cal-1 BPDCN cell viability, qHTS; at 45.8 µM (top of the series). The gist of the method: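 Exponentially growing Cal-1 cells, 500 per well in phenol red-free RPMI with 10% FBS, were exposed to compounds for 48 h at 37 °C, 5% CO2. Viability was read by CellTiter-Glo luminescence and normalised to DMSO (100%) and 9.2 uM bortezomib (0%).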
(In general: qHTS replaces the single test concentration by a dilution series.)

The nature of assay [2]: qHTS assay for measurement of the activity of small molecule inhibitors on Zika virus induced Caspase-3 activity in human iPSC derived neural progenitor cells (hNPCs) (AID 1224857). Also: % of control where 0% means no effect; nearly all actives have a fitted effect of over 65% in size. In short, it runs like this: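 Percent inhibition of virus-induced caspase-3/7 luminescence (Caspase-Glo), scaled between uninfected cells and Zika-infected cells. hNPCs received compound 1 hr before ZIKV at 2 FFU/cell, with 6 hours infection at 37 C.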

The nature of assay [3]: qHTS assay for measurement of the activity of small molecule inhibitors on Zika virus induced Caspase-3 activity in human astrocytoma cells (AID 1224859). Also: potency is read from the fitted curve at half-maximal effect. In short, it runs like this:
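Luminescent caspase-3/7 read-out (30 min reagent, room temperature) in human SNB-19 cells infected 6 h with ZIKV (2 FFU/cell) after 1 h compound pre-incubation; Data were normalised to uninfected and infected wells.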

The nature of assay [4]: qHTS Screen of the MIPE 4.0 Collection Against Ewings Sarcoma (TC32) (AID 1259256). Also: nearly all actives have a fitted effect of over 45% in size. Also: potency is read from the fitted curve at half-maximal effect. The gist of the method:
(§1)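 Here, cells in 5% FBS RPMI were exposed for two days (48 h) to compound dilutions added four hours after plating. ATP-based CellTiter-Glo luminescence measured viability, normalized to vehicle and no-cell blanks.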

Assay [5] in a line: P-glycoprotein substrates identified in KB-3-1 adenocarcinoma cell line, qHTS therapeutic library screen (AID 1346986). Also: nearly all actives have a fitted effect of over 60% in size. In short, it runs like this:
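Resistance attributable to P-gp was assessed by comparing AC50 in KB-8-5-11 with parental KB-3-1 and by tariquidar reversal. Cells were exposed 72 h and viability read by CellTiter-Glo.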

A short description of assay [6]: P-glycoprotein substrates identified in KB-8-5-11 adenocarcinoma cell line, qHTS therapeutic library screen (AID 1346987). Also: nearly all actives have a fitted effect of over 65% in size. Also: potency is read from the fitted curve at half-maximal effect. The gist of the method: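 Steps: plate 500 KB-8-5-11 cells/well in DMEM + 10% FCS (colchicine removed); pin compounds in dose-response; incubate 72 h, 37 degree C, 5% CO2; add CellTiter-Glo, 5 min; read luminescence.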
Assay [7] in a line: NS1 protein of Zika virus - qHTS assay to identify small molecule inhibitors in human HEK 293 cells (AID 1347053). Also: nearly all actives have a fitted effect of over 55% in size. Also: potency is read from the fitted curve at half-maximal effect. The gist of the method:
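HEK 293; 20 h pre-culture, 37 C/5% CO2; cpd 1 h pre-infection; ZIKV MR766, MOI = 0.5, 24 h, 37 C; TR-FRET NS1 readout (two anti-NS1 Abs); norm. to no-virus vs infected.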

Assay [8] can be described thus: qHTS Screen of the MIPE 4.0 Collection Against Ewings Sarcoma (EW8) (AID 1259255). Also: potency is read from the fitted curve at half-maximal effect; nearly all actives have a fitted effect of over 35% in size. In short, it runs like this:
as §1

The nature of assay [9]: qHTS Screen of the MIPE 4.0 Collection Against Ewings Sarcoma (RDES) (AID 1259252). Also: nearly all actives have a fitted effect of over 35% in size. Also: potency is read from the fitted curve at half-maximal effect. The gist of the method:
as §1

Assay [10] in a line: Natriuretic polypeptide receptor (hNpr1) antagonism - Pilot counterscreen GloSensor control cell line (AID 1347045; calls by dose curve; also: % is scaled to controls: 0 for no effect and ±100 for the full control effect). The gist of the method: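 Luminescence was read before and 20 min after adding 50 uM SNP, which stimulates soluble guanylyl cyclase. The HEK293 cells expressing the GloSensor cGMP sensor had been preloaded with 2% reagent for 2 h and treated with compound.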
(In general: The purpose of a counterscreen is to sort out artefacts and off-target activity.)

Assay [11] addresses Atrial natriuretic peptide receptor 1 (Homo sapiens) (UniProt P16066). Nature of the assay: Natriuretic polypeptide receptor (hNpr1) antagonism - Pilot screen (AID 1347049; calls by dose curve;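 also: agonist-evoked cGMP luminescence read 20 min after hNppA addition; % is scaled to controls: 0 for no effect and ±100 for the full control effect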). The gist of the method:
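HEK293 cells co-expressing hNpr1 and the GloSensor pGS-40F cGMP luciferase sensor were preloaded with 2% GloSensor reagent for 2 h. Compounds were added for 30 min at room temperature, then cells were stimulated with 0.1 nM hNppA for 20 min before luminescence readout.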

Assay [12] deals with Atrial natriuretic peptide receptor 2 (Homo sapiens) (UniProt P20594). Briefly: Natriuretic polypeptide receptor (hNpr2) antagonism - Pilot subtype selectivity assay (AID 1347050; calls by dose curve; also: % is scaled to controls: 0 for no effect and ±100 for the full control effect). In short, it runs like this: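 cGMP-sensor HEK293/hNpr2 cells; 2% GloSensor reagent 2 h RT; compounds 30 min; baseline luminescence read; 1 nM hNppC agonist 20 min RT; final luminescence read by CCD camera. Antagonism = reduced post-agonist signal.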
Chain of Atrial natriuretic peptide receptor 2 (Homo sapiens) (P20594 whole entry, looked up): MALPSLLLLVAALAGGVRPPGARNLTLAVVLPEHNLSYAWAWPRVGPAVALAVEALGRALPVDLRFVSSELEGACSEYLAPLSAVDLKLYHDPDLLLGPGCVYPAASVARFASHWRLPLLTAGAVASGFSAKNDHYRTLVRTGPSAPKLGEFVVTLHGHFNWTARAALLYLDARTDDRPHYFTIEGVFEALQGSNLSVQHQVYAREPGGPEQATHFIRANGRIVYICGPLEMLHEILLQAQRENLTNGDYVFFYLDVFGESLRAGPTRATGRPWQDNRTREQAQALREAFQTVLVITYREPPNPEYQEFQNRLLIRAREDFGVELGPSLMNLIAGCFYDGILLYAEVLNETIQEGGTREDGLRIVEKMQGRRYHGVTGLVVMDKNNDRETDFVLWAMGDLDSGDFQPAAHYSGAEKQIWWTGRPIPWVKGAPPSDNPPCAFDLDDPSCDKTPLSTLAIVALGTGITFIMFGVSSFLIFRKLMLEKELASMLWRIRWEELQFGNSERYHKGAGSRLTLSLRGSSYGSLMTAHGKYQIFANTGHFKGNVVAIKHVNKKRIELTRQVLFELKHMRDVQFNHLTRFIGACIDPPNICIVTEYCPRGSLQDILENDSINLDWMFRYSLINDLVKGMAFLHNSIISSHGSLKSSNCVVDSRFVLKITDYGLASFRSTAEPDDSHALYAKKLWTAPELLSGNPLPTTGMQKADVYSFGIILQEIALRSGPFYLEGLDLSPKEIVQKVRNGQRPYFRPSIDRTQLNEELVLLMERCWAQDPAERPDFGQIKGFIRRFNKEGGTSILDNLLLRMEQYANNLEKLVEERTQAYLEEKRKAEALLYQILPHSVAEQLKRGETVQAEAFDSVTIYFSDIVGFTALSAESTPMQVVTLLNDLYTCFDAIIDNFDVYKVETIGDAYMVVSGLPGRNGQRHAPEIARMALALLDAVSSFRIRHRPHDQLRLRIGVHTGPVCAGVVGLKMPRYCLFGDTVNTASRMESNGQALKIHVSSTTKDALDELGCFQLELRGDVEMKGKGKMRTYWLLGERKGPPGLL

A short description of assay [13]: qHTS assay to identify small molecule inhibitors of chordoma cells - UCH-1 (AID 1259355). Also: % is scaled to controls: 0 for no effect and ±100 for the full control effect; nearly all actives have a fitted effect of over 55% in size. In short, it runs like this:
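Luminescent ATP read-out (CellTiter-Glo, 30min at room temperature) measured viability of UCH-1 cells exposed for 48hr to test drugs at 15 concentrations, co-dosed with a five-agent combination of auranofin, camptothecin, doxorubicin, rubitecan and topotecan.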

A short description of assay [14]: qHTS Screen of the MIPE 4.0 Collection Against Ewings Sarcoma (TC71) (AID 1259253).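 Also: 100% = DMSO-treated cells and 0% = medium-only wells without cells; nearly all actives have a fitted effect of over 40% in size.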 In short, it runs like this:
as §1

Inconclusive results are not listed. Calls of active or inactive are those of the source. Unless noted, calls follow the shape of the dose curve; as a rule, active = well fitted curve in the direction sought with a large enough effect; inconclusive = small, poorly fitted or top-dose-only effect, or another doubt; inactive = no such curve, though single readings can be large; an effect the other way counts as inactive or inconclusive.

Chain of Atrial natriuretic peptide receptor 1 (Homo sapiens) (P16066 whole entry, looked up): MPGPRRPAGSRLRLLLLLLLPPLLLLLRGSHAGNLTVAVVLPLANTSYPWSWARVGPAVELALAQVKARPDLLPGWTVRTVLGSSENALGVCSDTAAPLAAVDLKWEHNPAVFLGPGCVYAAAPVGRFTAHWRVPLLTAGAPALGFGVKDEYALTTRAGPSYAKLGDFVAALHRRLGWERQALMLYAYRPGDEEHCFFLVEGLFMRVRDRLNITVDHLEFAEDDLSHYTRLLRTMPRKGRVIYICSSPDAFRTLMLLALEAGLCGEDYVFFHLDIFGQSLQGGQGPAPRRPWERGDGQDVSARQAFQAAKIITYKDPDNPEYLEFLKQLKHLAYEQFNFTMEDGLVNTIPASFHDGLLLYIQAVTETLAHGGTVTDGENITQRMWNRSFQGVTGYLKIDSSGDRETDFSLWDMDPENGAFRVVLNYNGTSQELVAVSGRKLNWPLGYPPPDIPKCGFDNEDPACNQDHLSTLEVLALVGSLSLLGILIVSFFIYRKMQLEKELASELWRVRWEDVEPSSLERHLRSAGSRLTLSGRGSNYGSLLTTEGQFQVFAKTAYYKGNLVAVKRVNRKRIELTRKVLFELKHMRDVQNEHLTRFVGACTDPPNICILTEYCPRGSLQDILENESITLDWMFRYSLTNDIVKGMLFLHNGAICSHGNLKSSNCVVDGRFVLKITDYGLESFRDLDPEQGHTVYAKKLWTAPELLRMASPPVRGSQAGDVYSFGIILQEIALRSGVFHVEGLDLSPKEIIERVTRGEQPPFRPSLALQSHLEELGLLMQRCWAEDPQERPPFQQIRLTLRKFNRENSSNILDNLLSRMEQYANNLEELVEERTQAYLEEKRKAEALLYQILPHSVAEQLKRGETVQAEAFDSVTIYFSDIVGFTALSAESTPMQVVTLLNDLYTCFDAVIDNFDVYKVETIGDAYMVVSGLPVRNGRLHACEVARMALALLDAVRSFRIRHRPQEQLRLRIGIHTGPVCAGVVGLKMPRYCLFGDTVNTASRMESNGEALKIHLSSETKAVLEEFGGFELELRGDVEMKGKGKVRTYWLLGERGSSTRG

`CN1CCN(c2ccc([N+](=O)[O-])c3no[n+]([O-])c23)CC1`: in assay [1], the viability (% of control) stood at 4.53%. Further, the Potency result in [2], in assay [3], in assay [5], in [6] and in assay [7] was “inactive” each time. Moreover, the Potency in [4] was 18.7 µM (active).

For `CC[C@H]1C=CC=CC[C@@H](C)[C@H](O)[C@@](C)(O)C(=O)[C@@H](C)[C@H](O)[C@@H](C)C(=O)[C@@H](C)[C@H](O)[C@@H](C)C=CC(=O)O[C@@H]2[C@@H](C)[C@H](CC1)O[C@]1(CC[C@H](C)[C@H](C[C@@H](C)O)O1)[C@H]2C`, in assay [1], the viability (% of control) stood at 6.39%. Besides, the Potency entry in assay [2] and in assay [3] was “inactive” each time. The Potency is 4.69 µM (active) in assay [8], 1.05 µM (active) in [6] and 18.7 µM (active) in assay [7].

`COC(=O)[C@@H](N)CCCN=C(N)N[N+](=O)[O-]`: in assay [1], the viability (% of control) came to 132%. The Potency result in assay [2], in assay [3], in assay [9], in assay [4], in assay [6] and in assay [10] was “inactive” in each case. The Potency result in assay [11], in assay [12] and in assay [7] was “inactive” each time.

Take `CC(=CCCC1=CCC(C2=CC(=O)OC2O)OC1O)CCC1=C(C)CCCC1(C)C` (stereo not drawn): the viability (% of control) in assay [1] worked out at 103%. Moreover, the Potency result in [2], in assay [3], in [6] and in assay [7] was “inactive” throughout. Besides, the Potency is 18.7 µM (active) in assay [9] and 20.9 µM (active) in [4].

As for `COc1cccc2c1[C@]13CCN(CC4CC4)[C@H](C2)[C@]1(OC)CCC(=O)C3`, the viability (% of control) in assay [1] is 111%. In addition, the Potency result in assay [2], in [3], in assay [9], in assay [4] and in [7] was “inactive” in each case.

As for `O=C(NCC1CCOCC1)c1cnc(Nc2ccc(Cl)cc2Cl)nc1C(F)(F)F`, the viability (% of control) in [1] was 7.59%. Also, the Potency result in assay [2], in assay [5], in [6] and in assay [7] was “inactive” in each case. Moreover, the Potency in assay [3] was 8.33 µM (active).

As for `C[C@]12CCC(=O)C(O)=C1CC[C@@H]1[C@H]3CCC(=O)[C@@]3(C)CC[C@@H]12`, the viability (% of control) in assay [1] was 116%. In addition, the Potency result in assay [2], in [3], in [13], in assay [6] and in assay [7] was “inactive” in each case.

For the compound `CC(O)=C(C#N)C(=O)Nc1cc(Br)ccc1Br`, in assay [1], the viability (% of control) stood at 103%. For the same compound, the Potency result in [2], in assay [3], in assay [5], in [6] and in assay [7] was “inactive” each time. In assay [4], the Potency was 20.9 µM (active).

As to `C[C@H]1CCCC=CC2C[C@H](O)C[C@@H]2[C@H](O)C=CC(=O)O1` (stereo partly drawn), the viability (% of control) in assay [1] came to 4%. In addition, the Potency result in assay [2], in [3], in assay [9], in assay [4] and in assay [7] was “inactive” throughout. Besides, in assay [6], the Potency was 0.001 µM (active).

For `COc1ccc2c(c1)CN(C)CC2c1ccc(Cl)c(Cl)c1` (stereo not drawn), the viability (% of control) in assay [1] is 12.2%. For the same compound, the Potency entry in assay [2], in assay [3], in assay [5], in assay [6] and in [7] was “inactive” in each case.

`COc1ccc(C(=O)c2c(C)n(CCN3CCOCC3)c3cc(I)ccc23)cc1`: in assay [1], the viability (% of control) was 5.23%. In addition, the Potency entry in [2], in [3] and in assay [7] was “inactive” each time.

With `Oc1ccc2c3c1O[C@H]1c4[nH]c5c(c4C[C@@]4(O)[C@@H](C2)N(CC2CC2)CC[C@]314)C[C@@]1(O)[C@H]2Cc3ccc(O)c4c3[C@@]1(CCN2CC1CC1)[C@H]5O4`, the viability (% of control) in assay [1] was determined as 119%. In addition, the Potency entry in [2], in assay [3], in [14], in assay [4], in assay [5] and in assay [6] was “inactive” each time. In addition, the Potency entry in assay [10], in assay [11], in assay [12] and in [7] was “inactive” in each case.

The values above are taken from PubChem BioAssay (NCATS).
